Screens from PubChem.
Rows were chosen to be rich in hits. Some 2.1% of all compounds tested hit in one or more screens of this group.
SMARCA2 activ = increases SMARCA2 function in MMTV reporter cells. MG213 cells, MMTV-luciferase reporter, dexamethasone, overnight. activation, % at 9.1 µM. AID 652017. 1% of 370,000 active; in the data active = activation above about 7.8%;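 note: 0% = vehicle wells and 100% = reference activator wells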
ABCB6 inh 2 = human ABCB6 transporter inhibition; K562-ABCB6 porphyrin accumulation, flow cytometry, 1 h; stronger effect = lower value; fluorescence ratio to DMSO, % at 10 µM; 0.19% of 360,000 active;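 active = fluorescence ratio to DMSO below 75%, the collection mean minus 3 SD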;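 note: signal is porphyrin accumulated inside mitochondria; 100% equals median channel fluorescence of DMSO control wells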
Target sequence (Q9NP58 whole entry, looked up): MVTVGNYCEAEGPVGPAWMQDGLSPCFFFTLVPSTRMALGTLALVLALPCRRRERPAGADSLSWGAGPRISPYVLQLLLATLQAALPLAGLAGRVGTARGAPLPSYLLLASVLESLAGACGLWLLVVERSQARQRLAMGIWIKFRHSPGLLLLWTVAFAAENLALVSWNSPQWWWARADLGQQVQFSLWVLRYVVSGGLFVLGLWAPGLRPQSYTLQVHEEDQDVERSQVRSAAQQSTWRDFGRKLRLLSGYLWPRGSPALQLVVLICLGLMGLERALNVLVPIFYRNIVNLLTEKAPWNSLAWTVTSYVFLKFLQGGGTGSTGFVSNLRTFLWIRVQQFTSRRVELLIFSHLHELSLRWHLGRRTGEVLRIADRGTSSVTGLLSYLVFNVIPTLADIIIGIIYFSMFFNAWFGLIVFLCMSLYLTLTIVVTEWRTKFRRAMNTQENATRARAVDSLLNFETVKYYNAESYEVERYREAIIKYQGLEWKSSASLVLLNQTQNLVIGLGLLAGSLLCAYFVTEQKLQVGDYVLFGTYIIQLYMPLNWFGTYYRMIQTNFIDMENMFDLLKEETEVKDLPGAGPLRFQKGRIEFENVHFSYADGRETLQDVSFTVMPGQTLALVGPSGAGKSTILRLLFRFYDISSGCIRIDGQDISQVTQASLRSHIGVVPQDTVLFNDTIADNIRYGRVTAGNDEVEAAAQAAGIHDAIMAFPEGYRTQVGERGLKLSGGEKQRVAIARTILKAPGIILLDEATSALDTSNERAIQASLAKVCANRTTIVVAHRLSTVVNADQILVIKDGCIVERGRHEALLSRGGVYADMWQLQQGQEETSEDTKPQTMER
MsrA inh = inhibits bovine methionine sulfoxide reductase A; 0.75% of 360,000 active; purified bovine MsrA, absorbance read-out; inhibition, % at 15.5 µM; in the data active = inhibition above about 4.5%;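 note: 0% = vehicle wells with enzyme and 100% = reference inhibitor wells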
MsrA act = bovine methionine sulfoxide reductase A activation; 0.3% of 360,000 active; AID 602163; purified bovine MsrA, absorbance read-out; activation, % at 10.6 µM; in the data active = activation above about 7.5%;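 note: 0% = vehicle and 100% = reference activator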
MsrA activ conf = confirmation of bovine methionine sulfoxide reductase A activators | shares compounds with MsrA act | purified bovine MsrA, absorbance read-out | activation, % at 10.6 µM | 12% of 1,000 active | AID 602270; in the data active = activation above about 4%;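 note: enzyme coupled to thioredoxin and thioredoxin reductase with NADPH; 0% = vehicle wells and 100% = reference activator wells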
Starred values were filed as active, the others as inactive.

COc1cccc(C(=O)NCCS(=O)(=O)N2CCCC(C)C2)c1 (centres undefined) was read as SMARCA2 activ -4, ABCB6 inh 2 99, MsrA inh -1 and MsrA act 5.
`Cc1ccc(NC(=O)CCNS(=O)(=O)c2ccc3c(c2)oc(=O)n3C)cc1` gave SMARCA2 activ -2, ABCB6 inh 2 99, MsrA inh -1 and MsrA act -2.
Cc1nn(-c2ccccc2)c2sc(C(=O)NC3CCCCCCC3)cc12 was read as SMARCA2 activ -6.
Cc1ccsc1/C=N/NC(=O)c1ccncc1 was read as SMARCA2 activ 5, ABCB6 inh 2 96, MsrA inh 3 and MsrA act -3.
For CN(CCN1CCc2ccccc2C1)Cc1nc(Cc2ccccc2F)no1 the results were SMARCA2 activ 0, ABCB6 inh 2 103, MsrA inh -2, MsrA act 15* and MsrA activ conf -2.
Screening CCc1ccc(CN(C)Cc2nc(COc3ccccc3)no2)nc1 returned SMARCA2 activ -2, ABCB6 inh 2 96, MsrA inh 1, MsrA act 7.9* and MsrA activ conf -1.
Screening CCOc1ccc(-c2nc(-c3ccc(OC)cc3)no2)cc1OCC returned SMARCA2 activ -2, ABCB6 inh 2 98, MsrA inh 0, MsrA act 7.9* and MsrA activ conf 0.
`CCNC(=O)CC1C(=O)N(C)C(=S)N1NC(=O)c1ccc(Cl)cc1` (centres undefined) gave SMARCA2 activ 3, ABCB6 inh 2 96, MsrA inh 0 and MsrA act -4.
For Cc1cccc(NC(=O)CSc2nnc(-c3ccco3)c(-c3ccco3)n2)c1C the results were ABCB6 inh 2 102 and MsrA act -13.
Screening COc1ccc(Cc2noc(CN(C)CCN3CCc4ccccc4C3)n2)cc1OC returned SMARCA2 activ -3, ABCB6 inh 2 101, MsrA inh 1 and MsrA act -7.
Screening O=C(OCc1cn(Cc2c(F)cccc2F)nn1)N1CCOCC1 returned SMARCA2 activ -1.
For COc1ccccc1Nc1n[nH]c(=S)s1 the results were SMARCA2 activ -3, ABCB6 inh 2 96, MsrA inh 2, MsrA act 8.9* and MsrA activ conf 1.
For O=C1CCC(C(=O)N2CCCC2)CN1Cc1cccc(C(F)(F)F)c1 (centres undefined) the results were SMARCA2 activ -1, ABCB6 inh 2 100, MsrA inh -1, MsrA act 9.8* and MsrA activ conf 2.
O=C(NCc1ccc(F)cc1)C1CCCN(c2nc3ccccc3o2)C1 (centres undefined) was read as SMARCA2 activ 6.
For COc1cc(OC)c(C(=O)NC23CC4CC(CC(C4)C2)C3)cc1OC the results were SMARCA2 activ 0, ABCB6 inh 2 100, MsrA inh 0, MsrA act 9.2* and MsrA activ conf -4.
Cc1cc(C)c2c(-n3cccc3)c(C(=O)NNS(=O)(=O)c3ccc(Br)cc3)sc2n1 was read as SMARCA2 activ -4, ABCB6 inh 2 96, MsrA inh 1, MsrA act 8.5* and MsrA activ conf -2.
Screening CCCCSc1nc2sc3c(c2c(=O)n1-c1ccc(OC)cc1)CCN(C)C3 returned SMARCA2 activ -3, ABCB6 inh 2 99, MsrA inh 0 and MsrA act -3.
Screening CN(CC(=O)Nc1ccccc1N1CCOCC1)S(=O)(=O)c1ccc(Cl)cc1 returned SMARCA2 activ -2, ABCB6 inh 2 84, MsrA inh 0, MsrA act 8.0* and MsrA activ conf 5.5*.
Screening COc1cc(C(=O)Oc2cc(C)cc(C)c2)cc(OC)c1OC returned SMARCA2 activ -1, ABCB6 inh 2 92, MsrA inh 0, MsrA act 8.8* and MsrA activ conf -3.
COc1ccc(CCNS(=O)(=O)c2ccc(C3CNC(=O)C3)cc2)cc1OC (centres undefined) was read as SMARCA2 activ 0, ABCB6 inh 2 98, MsrA inh 0, MsrA act 9.5* and MsrA activ conf -2.
Screening CC(C)(C)N1Cc2nnn(CC3CCCCC3)c2-c2cc(F)ccc2S1(=O)=O returned SMARCA2 activ -5.
`Cc1ccc(C(=O)ON=C2CCN(S(=O)(=O)c3ccccc3)CC2)cc1` gave SMARCA2 activ 0, ABCB6 inh 2 98, MsrA inh 1, MsrA act 7.7* and MsrA activ conf 1.
COc1ccc2c(CC(=O)Nc3ccccc3OC)coc2c1 was read as SMARCA2 activ -1, ABCB6 inh 2 102, MsrA inh -1 and MsrA act -3.
For Cc1ccc(C(=O)NCC(=O)N2CCN(c3ncccn3)CC2)s1 the results were SMARCA2 activ 6, ABCB6 inh 2 97, MsrA inh -1, MsrA act 9.2* and MsrA activ conf 0.
